# Measurements taken from the supplement of paper PMC8728848.
# Many of the other results were omitted from the sample, so the strongest signals are more common in it than they were.
# Assays:
# Test in all cases: glycan array binding signal (z-score within array); higher = stronger binding
# Settings in all cases: glycan notation: IUPAC condensed, linker removed
# [1] = target: Fuc(a1-2)Gal
# Summary of the method: (§1)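 Columns mapping to the same glycan were averaged after glycan names were converted to IUPAC-condensed notation. The data come from 3228 arrays in the Consortium for Functional Glycomics database, limited to those with an available protein sequence. Binding is reported as a within-array Z-score averaged across arrays of one protein sequence and across linkers.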
# [2] = target: Fuc(a1-2)Gal(b1-3)GalNAc
# Summary of the method: as §1
# [3] = target: Fuc(a1-2)Gal(b1-4)GlcNAc(b1-2)[Fuc(a1-2)Gal(b1-4)GlcNAc(b1-4)]Man(a1-3)[Fuc(a1-2)Gal(b1-4)GlcNAc(b1-2)Man(a1-6)]Man(b1-4)GlcNAc(b1-4)GlcNAc
# Summary of the method: as §1
# [4] = target: Fuc(a1-2)Gal(b1-4)GlcNAc6S
# Summary of the method: as §1
# [5] = target: Fuc(a1-2)Gal6S(b1-3)GlcNAc6S
# Summary of the method: as §1
# [6] = target: Fuc(a1-2)[Gal(a1-3)]Gal(b1-3)GlcNAc(b1-2)Man(a1-3)[Fuc(a1-2)[Gal(a1-3)]Gal(b1-3)GlcNAc(b1-2)Man(a1-6)]Man(b1-4)GlcNAc(b1-4)[Fuc(a1-6)]GlcNAc
# Summary of the method: as §1
# [7] = target: Fuc(a1-2)[Gal(a1-3)]Gal(b1-3)GlcNAc(b1-3)GalNAc
# Summary of the method: as §1
# [8] = target: Fuc(a1-2)[Gal(a1-4)]Gal(b1-4)GlcNAc
# Summary of the method: as §1
# [9] = target: Fuc(a1-2)[GalNAc(a1-3)]Gal(b1-4)[Fuc(a1-3)]GlcNAc(b1-3)GalNAc
# Summary of the method: as §1
# [10] = target: Fuc(b1-3)GlcNAc
# Summary of the method: as §1
# [11] = target: Gal(a1-2)Gal
# Summary of the method: as §1
# [12] = target: Gal(a1-3)Gal
# Summary of the method: as §1
# [13] = target: Gal(a1-3)Gal(b1-4)GlcNAc
# Summary of the method: as §1
# [14] = target: Gal(a1-3)[Gal(a1-4)]Gal(b1-4)GlcNAc
# Summary of the method: as §1
# [15] = target: Gal(a1-4)Gal(b1-3)GlcNAc(b1-2)Man(a1-3)[Gal(a1-4)Gal(b1-3)GlcNAc(b1-2)Man(a1-6)]Man(b1-4)GlcNAc(b1-4)GlcNAc
# Summary of the method: as §1
# [16] = target: Gal(b1-2)Gal
# Summary of the method: as §1
# [17] = target: Gal(b1-3)Gal(b1-4)GlcNAc
# Summary of the method: as §1
# [18] = target: Gal(b1-3)GalNAc
# Summary of the method: as §1
# [19] = target: Gal(b1-3)GalNAc(a1-3)[Fuc(a1-2)]Gal(b1-4)GlcNAc
# Summary of the method: as §1
# [20] = target: Gal(b1-3)GalNAc(b1-4)Gal(b1-4)Glc
# Summary of the method: as §1
# [21] = target: Gal(b1-3)GlcNAc(b1-6)Gal(b1-4)GlcNAc
# Summary of the method: as §1
# [22] = target: Gal(b1-3)GlcNAc6S
# Summary of the method: as §1
# [23] = target: Gal(b1-3)[GlcNAc(b1-6)]GalNAc
# Summary of the method: as §1
# [24] = target: Gal(b1-4)GlcNAc(a1-6)Gal(b1-4)GlcNAc
# Summary of the method: as §1
# [25] = target: Gal(b1-4)GlcNAc(b1-2)Man(a1-3)[Gal(b1-4)GlcNAc(b1-2)Man(a1-6)][GlcNAc(b1-4)]Man(b1-4)GlcNAc(b1-4)[Fuc(a1-6)]GlcNAc
# Summary of the method: as §1
# [26] = target: Gal(b1-4)GlcNAc(b1-2)Man(a1-3)[Man(a1-6)]Man(b1-4)GlcNAc(b1-4)GlcNAc
# Summary of the method: as §1
# [27] = target: Gal(b1-4)GlcNAc(b1-3)Gal(b1-3)GlcNAc
# Summary of the method: as §1
# [28] = target: Gal(b1-4)GlcNAc(b1-3)Gal(b1-4)GlcNAc(b1-3)Gal(b1-4)GlcNAc(b1-3)Gal(b1-4)GlcNAc(b1-2)[Gal(b1-4)GlcNAc(b1-3)Gal(b1-4)GlcNAc(b1-3)Gal(b1-4)GlcNAc(b1-3)Gal(b1-4)GlcNAc(b1-6)]Man(a1-6)[Gal(b1-4)GlcNAc(b1-3)Gal(b1-4)GlcNAc(b1-3)Gal(b1-4)GlcNAc(b1-3)Gal(b1-4)GlcNAc(b1-2)Man(a1-3)]Man(b1-4)GlcNAc(b1-4)[Fuc(a1-6)]GlcNAc
# Summary of the method: as §1
# [29] = target: Gal6P(b1-4)GlcNAc
# Summary of the method: as §1
binder,measurement,setting,value
VLRB.aGPA.23-GCN4-biotin (Petromyzon marinus) (protein) ACPSQCSCSGTEVNCAGKSLASVPAGIPTTTRVLYLNSNQITKLEPGVFDRLANLRELHLWGNQLVSLPPGVFDNLANLEKLWLNSNQLTSLPAGLFDRLVNLEHLGLCCMKLTELPSGAFDKLTRLKQLGLDQNQLKSIPDGAFARLPSLTHVWLHTNPWDCQCTDILYLSGWVAQHSSIVGEGWPWRHSPDSAKCSGTNTPVRAVTEASTSPSKCP,glycan array binding signal (z-score),[1],13.2
same,glycan array binding signal (z-score),[2],12.6
same,glycan array binding signal (z-score),[3],-0.082
same,glycan array binding signal (z-score),[4],-0.082
same,glycan array binding signal (z-score),[5],-0.055
same,glycan array binding signal (z-score),[6],-0.07
same,glycan array binding signal (z-score),[7],-0.083
same,glycan array binding signal (z-score),[8],-0.066
same,glycan array binding signal (z-score),[9],0.368
same,glycan array binding signal (z-score),[10],-0.075
same,glycan array binding signal (z-score),[11],0.157
same,glycan array binding signal (z-score),[12],-0.08
same,glycan array binding signal (z-score),[13],-0.079
same,glycan array binding signal (z-score),[14],-0.069
same,glycan array binding signal (z-score),[15],-0.073
same,glycan array binding signal (z-score),[16],3.68
same,glycan array binding signal (z-score),[17],0.046
same,glycan array binding signal (z-score),[18],0.232
same,glycan array binding signal (z-score),[19],-0.083
same,glycan array binding signal (z-score),[20],0.519
same,glycan array binding signal (z-score),[21],-0.077
same,glycan array binding signal (z-score),[22],-0.09
same,glycan array binding signal (z-score),[23],-0.079
same,glycan array binding signal (z-score),[24],-0.077
same,glycan array binding signal (z-score),[25],-0.081
same,glycan array binding signal (z-score),[26],-0.076
same,glycan array binding signal (z-score),[27],-0.071
same,glycan array binding signal (z-score),[28],-0.071
same,glycan array binding signal (z-score),[29],-0.084
